# The whole screen tested about 48,000 compounds, of which about 13,000 (27%) showed an effect of 50% or more. The list shows a part of the results.
# System: Wolbachia pipientis
# Experiment: Anti-Wolbachia Cell-Based Screen
# Format: functional
# Set-up: scale not given: in the data most compounds retested in dose-response had high values
# Settings: 5 µM
row,SMILES,Percent Effect [%]
1,O=C(Cc1csc(-c2nnc[nH]2)n1)N1CCCC1Cn1cccn1 (stereo unspecified),1.097
2,Cc1nn(C)c(C)c1C1CCCN1Cc1nc(-c2cccs2)no1 (stereo unspecified),66.61
3,O=S(=O)(CCCc1ccccc1)Cc1nnnn1C1CC1,-8.499
4,Cn1nccc1C(=O)NC(C)(C)c1noc(C(C)(C)C)n1,27.22
5,c1ccc(-c2nc(CN3CCn4c(nnc4C4CC4)C3)no2)cc1,-9.405
6,COCCC(=O)N[C@H]1CN(c2nc(C)c3c(n2)CCCC3)C[C@@H]1C1CC1,40.93
7,COC(=O)C(C)(C)NC(=O)C1CC(=O)N(C2CC2)C1 (stereo unspecified),103.7
8,Cc1cc(C)n(CCCNC(=O)C(C)NC(=O)CC2CCCCC2)n1 (stereo unspecified),122.8
9,N[C@H]1CN(C(=O)Cc2ccc(Cl)c(Cl)c2)C[C@@H]1C1CC1,0.666
10,CCc1noc(-c2ccc(SCC(=O)O)nc2)n1,5.745
11,O=C1CN(C(=O)c2ccc(F)cc2)CC(O)CN1Cc1cccs1 (stereo unspecified),106.9
12,Fc1cccc(-n2ccc(CN3CCCC3Cn3cccn3)n2)c1 (stereo unspecified),141.1
13,COc1ncnc2c1CCN(Cc1cccs1)CC2.O=C(O)C(F)(F)F,-7.322
14,COc1cccc(N2CCC(CNCc3cccc(C#N)c3)C2)c1 (stereo unspecified),82.37
15,CCCn1cc(NC(=O)Nc2ccc(F)c(C(=O)NC)c2)cn1,109.9
16,Cn1cc(C(=O)NC(Cn2cccn2)C(C)(C)C)cn1 (stereo unspecified),91.75
17,NC(=O)NCC1CCCCN1C(=O)c1cc(F)cc(F)c1 (stereo unspecified),94.01
18,CS(=O)(=O)CCC(=O)N1C[C@@H]2CC[C@H](C1)N(Cc1ccccc1)C2=O,8.046
19,Cc1ccc(CC(=O)N2CCOC(c3nc(C)n[nH]3)C2)cn1 (stereo unspecified),12.26
20,CC(NC(=O)C1CCN(C(C)C)CC1)c1nncn1C1CCCC1 (stereo unspecified),-21.33
21,CCOCCCNC(=O)C1(C)CCC(=O)N1c1ccccc1OC (stereo unspecified),128.9
22,Cc1cccc(CN2C(=O)CO[C@@H]3CN(Cc4nccn4C)C[C@H]32)c1.O=C(O)C(F)(F)F,6.159

row,SMILES,Percent Effect [%]
1,OCC(O)CSCc1nnc(-c2ccc(Cl)cc2)o1 (stereo unspecified),-3.672
2,Cc1ccc(NC(C)C(=O)NCc2cccs2)cc1Cl (stereo unspecified),-17.21
3,CNS(=O)(=O)CC1CCCN1c1ccc(Br)cn1 (stereo unspecified),-12.02
4,O=C(O)C(F)(F)F.O=C(O)C(F)(F)F.O=C(c1ccncc1)N1CCN2C[C@H](Oc3cccc(F)c3)C[C@H]2C1,3.231
5,CC(C)(O)CCc1cccc(C(=O)NCCC2CCOC2)c1 (stereo unspecified),-27.94
6,COCc1nc(C(=O)N(Cc2ccccc2)CC(C)C(=O)O)cs1 (stereo unspecified),6.809
7,Cn1cnnc1S(=O)(=O)C1CCN(C(=O)c2ccco2)CC1,9.772
8,NCC1CN(C(=O)c2cccc(-n3cccn3)c2)CCO1 (stereo unspecified),12.21
9,CC(C)OC(=O)N1CCCCC1CCn1cccn1 (stereo unspecified),30.12
10,O=C(c1ccoc1)N1CC[C@H]2[C@H]1CCN2S(=O)(=O)C1CC1,-16.54
11,CN1CC2(CCN(C(=O)c3ccc4c(=O)n(C)cnc4c3)C2)OC1=O (stereo unspecified),-9.693
12,CCOC(=O)c1sc(NC(=O)C(C)C)c(C#N)c1C,157.4
13,O=C1CC(c2ncc(-c3ccc4c(c3)OCCO4)[nH]2)CN1C1CC1 (stereo unspecified),-4.884
14,CCS(=O)(=O)N1CCc2ccc(NC(=O)NCCc3ccccc3)cc21,122.4
15,Cc1csc(CNc2cnn(C(C)C)c2)n1,2.502
16,CCOC(=O)C1CCCN(c2ccc(-c3nc(C)no3)cn2)C1 (stereo unspecified),-3.256
17,NC(=O)C1CCN(C(=O)c2ccc(Cn3cc(Br)cn3)cc2)CC1,-10.39
18,O=C(c1cc(Br)ccc1-n1cnnn1)N1CCCCC1,184.2
19,COCc1ncn2c1CN(S(=O)(=O)Cc1ccc(C)cc1)CC2.O=C(O)C(F)(F)F,14.75
20,Cc1oc(C)c(C(=O)NCc2ccccc2S(=O)(=O)N(C)C)c1C,-1.431
21,CC(C)c1cc(C(=O)N2CCCN(Cc3ccccc3)CC2)n[nH]1,-13.62
22,CCN(CC)CCNc1ncc(-c2cc(C)no2)c(-c2ccoc2C)n1,-6.629

row,SMILES,Percent Effect [%]
1,CCS(=O)(=O)N1CCC(c2nnc(C(F)(F)F)o2)CC1,-1.552
2,CN(C)c1ccc(CC2COCCN(Cc3nccn3C)C2)nn1 (stereo unspecified),107.3
3,CCC(C)n1cnc(S(=O)(=O)N(Cc2cccnc2)C(C)C)c1 (stereo unspecified),3.048
4,CCC(C)n1cnc(S(=O)(=O)N(C)C)c1 (stereo unspecified),-2.659
5,CN1CC(Oc2ccc(Cl)cc2)=NC(SCC(=O)c2ccccc2)=N1,11.49
6,COc1cc(C)ccc1OCc1nc(C(=O)N2CCCNC(=O)C2)co1,5.427
7,Br.O=C(O)c1csc(NCCc2ccccc2)n1,93.16
8,COCCN(Cc1ccc(F)cc1Cl)C(=O)c1cc[n+]([O-])cc1,-5.927
9,CN(Cc1csc(-c2cccs2)n1)C(=O)CCn1ccccc1=O,-2.021
10,CN(Cc1ccon1)C(=O)C1CC(=O)N(Cc2ccncc2)C1 (stereo unspecified),7.553
11,CC(C)C(=O)N1CCC(Cc2nccnc2Nc2ccccn2)CC1,100.8
12,Cn1ccnc1CN(CCO)C(=O)c1cnc2ccccc2c1,-19.73
13,CC(O)C(=O)N1CCC(c2nccn2Cc2cscn2)CC1 (stereo unspecified),-11.64
14,CCN1CCCC12CCN(C(=O)c1ccsc1)CC2.O=C(O)C(F)(F)F,-19.39
15,O=C(O)C(F)(F)F.c1ccc(C[C@H]2CN(C3CCOCC3)CC[C@H]2OCC2CC2)cc1,-4.378
16,CCc1ncc2c(n1)CN(CC(=O)N1CCc3sccc3C1)CC2,0.7848
17,O=C(CC1CCCO1)NCCc1ccccc1Br (stereo unspecified),-5.645
18,Clc1cccc(N2CCC(NCc3ncc[nH]3)C2)c1 (stereo unspecified),-6.784
19,Cc1nc(CN(CCS(C)(=O)=O)C(C)C)cs1,-0.8172
20,CCN(CC)C(CNCc1cc(F)cc(F)c1)c1ccco1 (stereo unspecified),4.253
21,O=C(C1CCC2(CCN(CC3CCOCC3)CC2)O1)N1CCCCO1.O=C(O)C(F)(F)F (stereo unspecified),-16.72
22,O=C1NCC2(CCN(C(=O)c3ccc4c(c3)CCCO4)CC2)O1,9.067

# Reference: ChEMBL document CHEMBL3988442, “University of Dundee, Small-Polar-MMV Screening Library” (2021)
